The panel holds about 83,000 compounds, 20% with a hit somewhere; the sample as a whole holds those more often.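 The endpoint reported here, percent growth, reads 100 for growth as untreated, 0 for no net growth and -100 for all cells dead.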 Unmarked numbers belong to inactive results. Active and inactive are the calls of the source. The calls were made as follows: active = growth percent below 10; inactive = the rest.
system: SNB-19 CNS; assay: NCI-60 one-dose screen, 48 h (100 = growth as untreated, 0 = no growth, -100 = all killed); conditions: 10 µM

Row | SMILES | growth
1 | O=C(/C=C/c1ccc(Cl)cc1)c1nc2ccccc2n1Cc1ccc(F)cc1 | 25%
2 | CC1=C(CCC=O)C2=C(C)C3(CC3)[C@@](C)(O)C(=O)C2=C1 | -100% (active)
3 | O=C(NC([Se])=NC1CCCCC1)c1ccc2c(c1)OCO2 | 33.3%
4 | C[C@H]1[C@H](OC(=O)CCC(=O)N(CCCc2cn(-c3ccc(C#N)cc3)nn2)CCNc2ccnc3cc(Cl)ccc23)O[C@@H]2OC3(C)CC[C@H]4[C@H](C)CC[C@@H]1[C@@]24OO3 | 69.8%
5 | C[C@H]1[C@@H](Oc2ccc(-c3cn(-c4ccnc5cc(Cl)ccc45)nn3)cc2)O[C@@H]2OC3(C)CC[C@H]4[C@H](C)CC[C@@H]1[C@@]24OO3 | 40.4%
6 | COc1ccc(/C=C/C(=O)c2nc3ccccc3n2Cc2ccc(Br)cc2)cc1 | 74.4%
7 | COC(=O)CCn1c(-c2ccc(-n3cc(-c4ccc(O[C@H]5O[C@@H]6OC7(C)CC[C@H]8[C@H](C)CC[C@@H]([C@H]5C)[C@@]68OO7)cc4)nn3)cc2)nc2ccccc21 | 24.5%
8 | C[C@H]1[C@H](OC(=O)CCC(=O)N(CCCc2cn(-c3ccc([N+](=O)[O-])cc3)nn2)CCNc2ccnc3cc(Cl)ccc23)O[C@@H]2OC3(C)CC[C@H]4[C@H](C)CC[C@@H]1[C@@]24OO3 | 67%

system: U251 CNS; assay: as above; conditions: 10 µM

Row | SMILES | growth
9 | O=C(/C=C/c1ccco1)c1nc2ccccc2n1Cc1ccc(Br)cc1 | 18.2%
10 | C#CC[Se]C(=O)c1ccc2n[se]nc2c1 | 73.2%
11 | O=C(/C=C/c1ccc(Cl)cc1Cl)c1nc2ccccc2n1Cc1ccc(F)cc1 | 13.4%
12 | CCOP(=O)(OCC)C(NC(C)=O)C(=O)SCCN (stereo not given) | 106%
13 | COc1cc2cc(C(=O)N3C[C@@H](CCl)c4c3cc(OC(=O)N3CCN(C)[C@@H]5CSSC[C@H]53)c3ccccc43)[nH]c2c(OC)c1OC | -14.6% (active)
14 | COc1ccc2cc([C@H](C)C(=O)[Se]CCC#N)ccc2c1 | -95.3% (active)
15 | CC(C)N=C([Se])NC(=O)c1cccs1 | 12.2%
16 | Cc1ccc2[nH]c(=S)n(-c3ccc(F)cc3)c(=O)c2c1 | 102%
17 | CCOC(=O)C1=C(Nc2ccccc2)C(=O)OC12C(=O)Nc1ccccc12 (stereo not given) | 109%
18 | CC12CCC3(CCC(=O)NCCCNc4ccnc5cc(Cl)ccc45)[C@@](C)(OO[C@]3(C)O1)O2 | -28.8% (active)
19 | CC(=O)Oc1ccccc1C(=O)[Se]C(=NC(C)C)NC(C)C | -87.8% (active)
20 | COCCOCCOCCOc1ccc(-n2cc(CCCN(CCNc3ccnc4cc(Cl)ccc34)C(=O)CCC(=O)O[C@@H]3O[C@@H]4OC5(C)CC[C@H]6[C@H](C)CC[C@@H]([C@H]3C)[C@@]46OO5)nn2)cc1 | 46%
21 | C[C@H]1[C@@H](CC(=O)N[C@@H](Cc2coc3ccccc23)B(O)O)O[C@@H]2OC3(C)CC[C@H]4[C@H](C)CC[C@@H]1[C@@]24OO3 | -14.3% (active)
22 | CC12OOC(C)(OO1)C2CCC(=O)NCCNc1ccnc2cc(Cl)ccc12 (stereo not given) | 110%
23 | CC[C@]12C=CCN3CC[C@@]4(c5ccc(OC)cc5N(C)[C@H]4[C@@](O)(C(=O)OC)[C@@H]1OC(=O)CCC[P+](c1ccc(C)cc1)(c1ccc(C)cc1)c1ccc(C)cc1)[C@@H]32 | -91.2% (active)
24 | CC(C)N=C([Se])NC(=O)c1ccccc1 | -59.4% (active)
25 | CC[C@]12C=CCN3CC[C@@]4(c5ccc(OC)cc5N(C)[C@H]4[C@@](O)(C(=O)OC)[C@@H]1OC(=O)CCC[P+](C1CCCCC1)(C1CCCCC1)C1CCCCC1)[C@@H]32 | -82.5% (active)
26 | CC1=C(COCCOC(=O)c2ccc(S(=O)(=O)F)cc2)C2=C(C)C3(CC3)[C@@](C)(O)C(=O)C2=C1 | 4.59% (active)
27 | CC[C@]12C=CCN3CC[C@@]4(c5ccc(OC)cc5N(C)[C@H]4[C@@](O)(C(=O)OC)[C@@H]1OC(=O)CCCC[P+](c1ccc(OC)cc1)(c1ccc(OC)cc1)c1ccc(OC)cc1)[C@@H]32 | -95.9% (active)
28 | CC[C@@]12CC(C(=O)OC)=C3Nc4cc5c(cc4[C@@]34CCN(C[C@H]3O[C@H]31)[C@@H]24)[C@@H]1[C@H](O5)[C@@H](O)[C@@]2(CC)CC(C(=O)OC)=C3Nc4cc(OC)ccc4[C@@]34CCN1[C@@H]24 | 17.2%
29 | CCOP(=O)(CC(F)(F)C(F)(F)F)OCC | 73.7%
30 | CC(=O)Oc1ccccc1C(=O)NC([Se])=NC1CCCCC1 | 24.2%
31 | C[C@H]1[C@H](OC(=O)CCC(=O)N(CCCc2cn(-c3ccc(CN4CCOCC4)cc3)nn2)CCNc2ccnc3cc(Cl)ccc23)O[C@@H]2OC3(C)CC[C@H]4[C@H](C)CC[C@@H]1[C@@]24OO3 | 13.3%
32 | CC1=C(CCC=O)C2=C(C)C3(CC3)[C@@](C)(O)C(=O)C2=C1 | -99.6% (active)
33 | C[C@H]1[C@H](OC(=O)CCC(=O)N(CCCc2cn(-c3ccc(C#N)cc3)nn2)CCNc2ccnc3cc(Cl)ccc23)O[C@@H]2OC3(C)CC[C@H]4[C@H](C)CC[C@@H]1[C@@]24OO3 | 51.9%
34 | C[C@H]1[C@@H](Oc2ccc(-c3cn(-c4ccnc5cc(Cl)ccc45)nn3)cc2)O[C@@H]2OC3(C)CC[C@H]4[C@H](C)CC[C@@H]1[C@@]24OO3 | 39.1%
35 | C[C@H]1[C@H](OC(=O)CCC(=O)N(CCCc2cn(-c3ccc([N+](=O)[O-])cc3)nn2)CCNc2ccnc3cc(Cl)ccc23)O[C@@H]2OC3(C)CC[C@H]4[C@H](C)CC[C@@H]1[C@@]24OO3 | 55.9%

From PubChem BioAssay (NCI)
